Measurements taken from PubChem BioAssay (NCATS).
Records with an inconclusive call do not appear. Where a call stands in place of a potency, no number is given. Active and inactive are the calls of the source. Unless noted, the call rests on the fitted dose curve; in most records, active means well fitted curve in the direction sought with a large enough effect; inconclusive means small, poorly fitted or top-dose-only effect, or another doubt; inactive means no such curve, though single readings can be large; an effect the other way counts as inactive or inconclusive.

Experiments:
[1] = qHTS Assay for Identification of Small Molecule Inducers of Hypoxia Response (AID 2120; active means well fitted curve in the direction sought with a large enough effect in the signal ratio, with a control signal flat, not every such curve was filed as active; the % refers to the signal ratio); conditions: hypoxia response reporter cells, beta-lactamase ratio readout; series mostly up to 104 µM
How it was run: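 ME-180 HRE-bla cells plated in Opti-MEM/0.5% dialyzed FBS, rested 4-5 h, then dosed with compound titrations by pin tool. After 17 h at 37 degrees C, CCF4 dye loaded 2.5 h at RT; 460/530 nm ratio gave %Activity and AC50.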

[2] = biological target: Ubiquitin carboxyl-terminal hydrolase 1 (Homo sapiens) (UniProt O94782); assay: Inhibitors of USP1/UAF1: Pilot qHTS (AID 504865); conditions: purified USP1/UAF1, Ub-rhodamine cleavage fluorescence; series mostly up to 114 µM;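 further: rhodamine fluorescence freed from ubiquitin-rhodamine substrate followed over time; top concentration of the series differs between compounds; nearly all actives have a fitted effect of over 35% in size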
Sequence of Ubiquitin carboxyl-terminal hydrolase 1 (Homo sapiens) (O94782 whole entry, looked up): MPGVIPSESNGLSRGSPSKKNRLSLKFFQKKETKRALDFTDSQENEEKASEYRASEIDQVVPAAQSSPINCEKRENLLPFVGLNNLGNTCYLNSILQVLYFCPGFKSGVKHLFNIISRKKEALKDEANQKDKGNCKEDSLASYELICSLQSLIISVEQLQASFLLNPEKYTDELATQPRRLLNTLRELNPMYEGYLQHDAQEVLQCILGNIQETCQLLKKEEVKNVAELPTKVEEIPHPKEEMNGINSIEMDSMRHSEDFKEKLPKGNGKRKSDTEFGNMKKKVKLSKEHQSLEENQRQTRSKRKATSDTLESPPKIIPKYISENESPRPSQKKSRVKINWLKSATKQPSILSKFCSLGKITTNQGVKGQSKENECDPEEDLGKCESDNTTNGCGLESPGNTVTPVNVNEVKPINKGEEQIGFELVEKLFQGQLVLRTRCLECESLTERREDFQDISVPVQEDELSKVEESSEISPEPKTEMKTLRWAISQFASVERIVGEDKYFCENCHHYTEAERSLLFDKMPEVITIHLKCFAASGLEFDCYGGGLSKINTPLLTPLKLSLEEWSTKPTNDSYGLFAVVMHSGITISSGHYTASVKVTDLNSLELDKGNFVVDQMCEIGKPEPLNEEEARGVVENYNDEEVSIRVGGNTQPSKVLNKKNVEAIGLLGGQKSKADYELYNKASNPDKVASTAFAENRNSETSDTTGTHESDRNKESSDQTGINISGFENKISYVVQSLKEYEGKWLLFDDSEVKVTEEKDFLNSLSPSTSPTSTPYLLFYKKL
How it was run: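 1nM USP1/UAF1 + cpd, 15 min RT; start w/ Ub-Rho 150nM final; kinetic FL 480/540 nm, 6 reads q60 s. Buffer 50mM HEPES pH 7.8, 0.5mM EDTA, 1mM TCEP, 0.01% Tween-20, 0.1 mg/ml BSA.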

[3] = biological target: Estrogen receptor (Homo sapiens) (UniProt P03372); assay: qHTS assay for small molecule antagonists of estrogen receptor alpha signaling (AID 588513; active means well fitted curve in the direction sought with a large enough effect in the signal ratio, with a control signal flat, not every such curve was filed as active; the % refers to the signal ratio); conditions: ER-alpha-UAS-bla HEK293, beta-lactamase ratio, antagonist mode; series mostly up to 76.9 µM
Sequence of Estrogen receptor (Homo sapiens) (P03372 whole entry, looked up): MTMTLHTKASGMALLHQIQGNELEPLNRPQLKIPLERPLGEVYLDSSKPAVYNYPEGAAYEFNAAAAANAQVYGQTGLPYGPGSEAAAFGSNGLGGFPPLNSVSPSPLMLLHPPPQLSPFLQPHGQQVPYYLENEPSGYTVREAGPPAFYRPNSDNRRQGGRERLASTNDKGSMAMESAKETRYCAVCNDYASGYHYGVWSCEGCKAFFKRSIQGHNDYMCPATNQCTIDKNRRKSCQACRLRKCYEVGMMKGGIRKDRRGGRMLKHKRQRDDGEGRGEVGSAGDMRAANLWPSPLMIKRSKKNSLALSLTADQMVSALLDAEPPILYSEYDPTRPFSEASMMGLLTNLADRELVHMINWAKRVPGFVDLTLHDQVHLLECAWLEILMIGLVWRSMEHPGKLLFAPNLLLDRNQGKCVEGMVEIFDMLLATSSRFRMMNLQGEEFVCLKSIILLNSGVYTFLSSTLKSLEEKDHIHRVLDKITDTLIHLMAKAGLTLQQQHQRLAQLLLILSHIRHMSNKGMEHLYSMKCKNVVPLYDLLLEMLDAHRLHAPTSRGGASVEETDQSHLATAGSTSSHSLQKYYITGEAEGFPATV
How it was run: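 Beta-lactamase reporter, antagonist mode, HEK 293 GripTite cells; 0.5nM E2 stimulus, 18 h, 37 C; CCF4 dye 2 h RT; fluorescence. IC50 and efficacy from Hill fits, normalized to E2 and DMSO.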

[4] = biological target: Estrogen receptor (Homo sapiens) (UniProt P03372); assay: qHTS assay for small molecule agonists of estrogen receptor alpha signaling (AID 588514; calls by dose curve; further: nearly all actives have a fitted effect of over 70% in size); conditions: ER-alpha-UAS-bla HEK293, beta-lactamase ratio, 18 h, percent of full estradiol response, vehicle zero; series mostly up to 76.8 µM
How it was run: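 Cells were plated at 5000/well, incubated 4 hrs at 37 C, dosed with compound titration series, incubated 18 hrs at 37 C, loaded with CCF4 dye for 2 hrs at RT, then fluorescence was read.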

[5] = biological target: Bile acid receptor (Homo sapiens) (UniProt Q96RI1); assay: qHTS assay for small molecule antagonists of farnesoid X receptor signaling (AID 588526; calls by dose curve); conditions: HEK293T FXR-UAS-bla, beta-lactamase ratio, antagonist mode; series mostly up to 76.7 µM
Sequence of Bile acid receptor (Homo sapiens) (Q96RI1 whole entry, looked up): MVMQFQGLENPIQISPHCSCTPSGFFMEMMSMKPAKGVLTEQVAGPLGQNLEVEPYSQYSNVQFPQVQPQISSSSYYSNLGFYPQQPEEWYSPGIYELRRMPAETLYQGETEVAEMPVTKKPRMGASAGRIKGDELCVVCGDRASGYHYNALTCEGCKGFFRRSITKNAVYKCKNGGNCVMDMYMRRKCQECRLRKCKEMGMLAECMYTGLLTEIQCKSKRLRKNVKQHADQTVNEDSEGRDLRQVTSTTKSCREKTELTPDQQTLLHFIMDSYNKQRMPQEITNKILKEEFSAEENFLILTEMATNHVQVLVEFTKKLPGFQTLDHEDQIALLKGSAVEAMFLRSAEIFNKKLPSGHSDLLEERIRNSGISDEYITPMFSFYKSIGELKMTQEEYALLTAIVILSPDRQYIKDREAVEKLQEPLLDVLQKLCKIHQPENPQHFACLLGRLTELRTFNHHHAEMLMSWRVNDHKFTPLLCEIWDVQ
How it was run: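 Beta-lactamase reporter antagonist mode: HEK293T FXR-UAS-bla cells, titrated compound, CDCA stimulation, 16 h 37 C, CCF4 dye 2 h RT. Data normalized to CDCA 50 uM and DMSO; Hill-fit IC50.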

[6] = biological target: ATP-dependent 6-phosphofructokinase (Trypanosoma brucei brucei) (UniProt O15648); assay: qHTS Assay to Find Inhibitors of T. brucei phosphofructokinase: hit validation (AID 492961);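 further: luminescence reports ADP formed as PFK phosphorylates fructose-6-phosphate with ATP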; conditions: T. brucei PFK, ADP-Glo luminescence; series mostly up to 51.4 µM
Sequence of ATP-dependent 6-phosphofructokinase (Trypanosoma brucei brucei) (O15648 whole entry, looked up): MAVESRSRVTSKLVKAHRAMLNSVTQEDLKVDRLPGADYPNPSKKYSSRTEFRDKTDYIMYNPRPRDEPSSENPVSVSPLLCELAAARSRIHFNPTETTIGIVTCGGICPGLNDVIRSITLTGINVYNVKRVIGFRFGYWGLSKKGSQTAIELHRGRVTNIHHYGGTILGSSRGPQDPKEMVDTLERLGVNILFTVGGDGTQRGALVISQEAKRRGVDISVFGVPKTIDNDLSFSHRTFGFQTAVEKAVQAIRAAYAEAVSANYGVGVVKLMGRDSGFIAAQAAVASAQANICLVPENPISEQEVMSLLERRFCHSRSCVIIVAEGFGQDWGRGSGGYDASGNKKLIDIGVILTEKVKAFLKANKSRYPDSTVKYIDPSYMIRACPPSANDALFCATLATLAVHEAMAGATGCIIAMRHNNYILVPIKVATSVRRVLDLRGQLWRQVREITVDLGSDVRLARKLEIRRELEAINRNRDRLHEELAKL
How it was run: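 In this biochemical qHTS validation, titrated compounds were tested against 1.25 nM PFK with 0.1 mM ATP and 0.5 mM F6P. Percent activity came from controls lacking or containing enzyme.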

## CCCC(O)C(CC)CO (stereo not drawn)
[1]
  outcome: inactive
[2]
  Potency: inactive
[3]
  outcome: inactive
[4]
  outcome: inactive

## Cc1cc(C)nc(NS(=O)(=O)c2ccc(N)cc2)n1
[1]
  outcome: inactive
[2]
  Potency: inactive
[5]
  outcome: inactive

## Cc1cc(O)cc(C)c1Cl
[6]
  outcome: inactive

## COc1ccccc1OC(=O)Oc1ccccc1OC
[6]
  outcome: inactive

## CCCCCCCCCCCCCCCCN
[6]
  outcome: inactive

## CN(C/C=C/C#CC(C)(C)C)Cc1cccc2ccccc12
[6]
  outcome: inactive

## CCCCCCCCCCC(CO)CCCCCCCC (stereo not drawn)
[6]
  outcome: inactive

## O=C(c1ccccc1)C(O)c1ccccc1 (stereo not drawn)
[1]
  outcome: inactive
[6]
  outcome: inactive

## Cc1cc(=O)[nH]c(=S)[nH]1
[1]
  outcome: inactive
[6]
  outcome: inactive
[3]
  outcome: inactive
[4]
  outcome: inactive
[5]
  outcome: inactive

## O=C1c2cccc(O)c2C(=O)c2c(O)cccc21
[1]
  outcome: inactive
[6]
  outcome: inactive
[2]
  Potency: inactive

## NC(=O)CC[C@@H](N)C(=O)O
[6]
  outcome: inactive

## CNc1c2c(nn1C)CCCC2
[6]
  outcome: inactive

## CC(C)CCOC(=O)c1ccc(N(C)C)cc1
[6]
  outcome: inactive

## Cc1onc(-c2ccccc2)c1-c1ccc(S(N)(=O)=O)cc1
[6]
  outcome: inactive
[2]
  Potency: inactive

## COc1ccc(Cc2cnc(N)nc2N)cc1OC
[6]
  outcome: inactive
[2]
  Potency: inactive

## COc1ccc(C(=O)NCc2ccc(OCCN(C)C)cc2)cc1OC
[6]
  outcome: inactive
[2]
  Potency: inactive

## Cc1cccc(C(=O)O)c1O
[6]
  outcome: inactive
[2]
  Potency: inactive

## NC(=O)NS(=O)(=O)c1ccc(N)cc1
[6]
  outcome: inactive
[2]
  Potency: inactive

## CC(=O)OC[C@H]1O[C@@](COC(C)=O)(O[C@H]2O[C@H](COC(C)=O)[C@@H](OC(C)=O)[C@H](OC(C)=O)[C@H]2OC(C)=O)[C@@H](OC(C)=O)[C@@H]1OC(C)=O
[6]
  outcome: inactive
[2]
  Potency: inactive

## O=c1[nH]c(=O)c2ccccc2o1
[6]
  outcome: inactive
[2]
  Potency: inactive

## Cc1ccccc1N=Nc1ccc(N=Nc2c(O)ccc3ccccc23)c(C)c1
[6]
  outcome: inactive
[2]
  Potency: inactive

## C=CCSCC1Nc2cc(Cl)c(S(N)(=O)=O)cc2S(=O)(=O)N1 (stereo not drawn)
[6]
  outcome: inactive
[2]
  Potency: inactive

## Nc1ccncc1N
[6]
  outcome: inactive
[2]
  Potency: inactive

## CC[N+](C)(CC)CCOC(=O)C1c2ccccc2Oc2ccccc21
[6]
  outcome: inactive
[2]
  Potency: inactive

## CCOC(=O)[C@H](CCc1ccccc1)N[C@@H](C)C(=O)N1CCC[C@H]1C(=O)O
[6]
  outcome: inactive
[2]
  Potency: inactive

## CCCCCCCC(=O)OCC(O)CO (stereo not drawn)
[6]
  outcome: inactive
[2]
  Potency: inactive

## Cc1[nH]c(C)c(Cl)c(=O)c1Cl
[6]
  outcome: inactive
[2]
  Potency: inactive

## O=C(O)COC(=O)Cc1ccccc1Nc1c(Cl)cccc1Cl
[6]
  outcome: inactive
[2]
  Potency: inactive

## O=C1CC[C@@H](C(=O)O)N1
[6]
  outcome: inactive
[2]
  Potency: inactive

## NC(=O)c1ccc([N+](=O)[O-])cc1Cl
[6]
  outcome: inactive
[2]
  Potency: inactive

## COC(=O)c1cccnc1
[6]
  outcome: inactive
[2]
  Potency: inactive

## Cc1ccsc1C(=CCCN1CCC[C@@H](C(=O)O)C1)c1sccc1C
[6]
  outcome: inactive
[2]
  Potency: inactive
